Screens deposited in PubChem BioAssay by several laboratories.
H9c2 protect = protects H9c2 cardiomyocytes from peroxide injury; protection from H2O2 cell death, % at 20 µM; 360,000 tested, 0.63% active; H2O2 injury protection, ATPLite, 2 h;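 active = compounds giving at least 50% protection of heart cells from peroxide-induced death in the single-dose screen, raw or plate-pattern-corrected value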;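 also: 0% = DMSO wells with peroxide and 100% = DMSO wells without peroxide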
iPSC survival up = increases survival of single human iPS cells | hiPSC single-cell survival, ATPlite luminescence; 100% = ROCK inhibitor wells, 0% = DMSO | survival enhancement, % at 20 µM | AID 602274 | 360,000 tested, 0.044% active; in the data active = survival enhancement above about 18%;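 also: cells exposed to compounds for 16 hours before the ATP read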
MIN6 prolif = induces beta-cell replication in MIN6 cells. 330,000 tested, 0.29% active. proliferation, % at 10 µM. MIN6 cells proliferation, ATPlite luminescence, 48 h; cells starved in 0.2% serum; 100% = growth in 10% serum;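 active = compounds whose signal lies at least 3.5 SD above the mean of all wells on their plate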;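 also: 0% = DMSO-treated cells in low-serum medium and 100% = 10% serum control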
ABCB6 inh MLPCN = blocks the human ABCB6 transporter | Q9NP58 | K562-ABCB6 porphyrin accumulation, flow cytometry, 1 h; hits give low values | fluorescence ratio to DMSO, % at 10 µM | 360,000 tested, 0.19% active | AID 602162;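 active = fluorescence ratio to DMSO below 75%, the collection mean minus 3 SD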;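 also: signal is porphyrin accumulated inside mitochondria; 100% equals median channel fluorescence of DMSO control wells; lower ratio means ABCB6 inhibition with less porphyrin fluorescence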
Target sequence (Q9NP58 whole entry, looked up): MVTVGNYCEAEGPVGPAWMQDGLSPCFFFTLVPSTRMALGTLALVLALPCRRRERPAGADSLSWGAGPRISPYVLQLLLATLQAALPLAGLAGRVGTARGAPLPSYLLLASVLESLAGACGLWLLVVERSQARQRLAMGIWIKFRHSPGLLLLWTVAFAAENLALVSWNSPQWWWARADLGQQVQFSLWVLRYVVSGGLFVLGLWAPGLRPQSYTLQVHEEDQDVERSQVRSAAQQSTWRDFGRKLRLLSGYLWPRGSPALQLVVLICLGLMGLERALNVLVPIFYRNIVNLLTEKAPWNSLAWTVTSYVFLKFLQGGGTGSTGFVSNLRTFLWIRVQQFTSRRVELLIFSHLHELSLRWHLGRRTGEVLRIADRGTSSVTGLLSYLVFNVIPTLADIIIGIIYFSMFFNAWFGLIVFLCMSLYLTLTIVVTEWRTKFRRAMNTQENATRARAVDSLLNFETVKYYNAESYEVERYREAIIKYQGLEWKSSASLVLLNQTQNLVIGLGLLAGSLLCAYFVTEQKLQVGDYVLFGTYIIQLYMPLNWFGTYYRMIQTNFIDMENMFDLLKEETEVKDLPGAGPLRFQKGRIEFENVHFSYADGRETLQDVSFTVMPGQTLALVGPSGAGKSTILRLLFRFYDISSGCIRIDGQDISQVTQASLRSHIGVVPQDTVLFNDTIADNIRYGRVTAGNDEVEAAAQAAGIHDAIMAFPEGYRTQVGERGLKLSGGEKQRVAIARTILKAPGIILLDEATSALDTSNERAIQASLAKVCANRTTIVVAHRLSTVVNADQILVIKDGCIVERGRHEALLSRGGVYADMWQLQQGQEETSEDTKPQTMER
Myeloid diff 2 = myeloid differentiation induction | 360,000 tested, 1% active | ER-HoxA9 myeloid progenitors, lysozyme-GFP differentiation, flow cytometry | calls only at 10 µM | AID 624256;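 active = normalized GFP-positive differentiation at or above the plate's own cutoff, the solvent-only control mean plus 3 SD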;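 also: cells exposed to compound for four days before flow analysis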
Myeloid diff = compounds promoting myeloid differentiation. shares compounds with Myeloid diff 2. ER-HoxA9 myeloid progenitors, GFP/Mac1 double-positive flow. calls only. 2,300 tested, 2% active. AID 651706;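 active = share of green or green-and-red cells above 9 and 9% in run 1 or 4 and 3% in run 2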
GFP autofluor = counter-screen for myeloid differentiation promoters: compound fluorescence | ER-HoxA9 myeloid progenitors, no estrogen, GFP autofluorescence flow cytometry; vehicle wells 0%, positive control 100% | AID 651707 | shares compounds with Myeloid diff 2 | 2,300 tested, 7.4% active | fluorescence response, % (concentration not given with the values);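 active = over 5% cells positive for green fluorescent reporter, or over 2% positive for both it and APC stain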;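 also: range taken on the double positive population between DMSO and positive control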
* = called active by the depositor; i = inactive; . = no result given; + = active, no number. A selection: hits, their analogues and other compounds. The true share with any hit is near 2.2%.

SMILES	H9c2 protect	iPSC survival up	MIN6 prolif	ABCB6 inh MLPCN	Myeloid diff 2	Myeloid diff	GFP autofluor
COc1ccc(CCNC(=O)CSc2n[nH]c(C)c2[N+](=O)[O-])cc1OC	-1	1	0	96	i	.	.
CC(OC(=O)CCc1nc2ccccc2c(=O)[nH]1)C(=O)Nc1ncc(Cl)cc1Cl (configuration not stated)	2	2	1	102	i	.	.
CCOc1ccccc1/C=c1\sc2ncnn2c1=O	18	0	-1	100	i	.	.
Cc1ccc(C(=O)N2CCCCC2)cc1NC1=C(Cl)C(=O)N(Cc2ccccc2)C1=O	-19	-2	-7	92	i	.	.
CCN1CCN(CC(=O)Nc2ccc(S(=O)(=O)N3C(C)CCCC3C)cc2)CC1 (configuration not stated)	1	0	-3	83	i	i	0
COC(=O)c1cccc(C(=O)Nc2ccc(F)cc2)n1	2	0	-2	86	i	i	0
CC(OC(=O)c1cc(O)c2ccccc2c1O)C(=O)Nc1ccc(C(N)=O)cc1 (configuration not stated)	-19	-1	-6	128	+	i	3
COc1ccc(C)cc1N(CC(=O)N1CCCC1)S(C)(=O)=O	-5	0	-4	96	i	.	.
O=S(=O)(c1ccc2c(c1)OCCO2)N1CCC(c2nc3ccc(Cl)cc3[nH]2)CC1	8	0	-5	97	i	i	0
CN(Cc1ccccc1)C(=O)c1[nH]cnc1C(=O)NCCCCCNC(=O)OC(C)(C)C	-3	2	-6	106	+	i	1
CSc1nnc(N2C(=O)C(O)=C(C(=O)c3ccco3)C2c2ccccc2)s1 (configuration not stated)	5	-1	-4	107	i	.	.
CCOc1cc(C=C2C(=O)c3ccccc3C2=O)ccc1OCC(=O)Nc1ccc(C)cc1	3	0	-1	97	+	i	0
CCS(=O)(=O)N1CCC(C(=O)NCc2ccccc2OC)CC1	5	1	-1	91	+	i	0
O=C(Nc1ccccc1N1CCOCC1)c1cccnc1	2	0	-3	98	i	.	.
COc1ccc(/C=N/NC(=O)CCn2nc(C)cc2C)cc1O	-4	0	3	97	i	.	.
O=C(NCCc1ccccc1)C(=O)N/N=C/c1ccccc1C(F)(F)F	-1	-1	-2	100	i	.	.
O=C1[C@H]2[C@@H](c3ccc(C(F)(F)F)cc3)N[C@]3(CCCN(Cc4ccco4)C3=O)[C@H]2C(=O)N1Cc1ccccc1	-9	-2	.	103	i	.	.
CN1CCc2c(sc(/N=C/c3cccs3)c2C(N)=O)C1	-2	3	0	108	i	i	0
Cc1cc(S(=O)(=O)N2CCCC2)ccc1OCC(=O)Nc1ccccc1	-3	1	-4	101	i	.	.
CC1(C)Cc2nc3sc4c(SCC(=O)O)ncnc4c3cc2CO1	-24	-1	-5	101	i	.	.
O=C(O)c1cc(NC(=O)C2CCCO2)cc(NC(=O)C2CCCO2)c1 (configuration not stated)	3	-2	-1	103	+	i	0
Cc1ccc2cccc(NC(=S)NC(=O)c3ccccc3)c2n1	0	-1	-5	97	i	i	1
Cc1cc2c3c(c1C)C1(C(=O)N3C(C)(C)CC2C)C(C#N)=C(N)Oc2n[nH]c(C)c21 (configuration not stated)	0	-1	5	91	+	i	0
CC1(C)CC(=O)C=C(c2ccc(Oc3ccccc3)cc2)C1	-12	-2	-2	99	i	.	.
CS(=O)(=O)N(Cc1ccc(Cl)cc1)c1ccc(C(=O)NCCSc2ccccn2)cc1	-1	1	0	89	+	i	4
Cc1cc(C)nc(-n2ncc3c2CC(c2ccc(F)cc2)CC3=O)n1 (configuration not stated)	0	0	-4	96	i	i	0
COc1ccc(S(=O)(=O)Nc2cc3[nH]c(=O)oc3cc2C)cc1	4	0	0	95	i	.	.
CCC(=O)Nc1nnc(/C=C/c2ccccc2)s1	-3	0	-5	98	i	.	.
Cc1cc(C(=O)NNC(=S)NCC2CCCO2)cs1 (configuration not stated)	2	-1	0	96	i	.	.
